TEAD-YAP inh – TEAD-YAP interaction inhibition, primary screen, TEAD-YAP interaction inhibitor project, luminescence, HEK-TIYL cells. 640,000 tested, 1.4% active. inhibition, % at 9.12 µM. TEAD-Gal4/YAP UAS-luciferase luminescence. AID 1259422, 2018; in the data active means inhibition above about 32%;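 further: 0% = median of test compound wells and 100% = reference inhibitor wells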
GPR151 activ – activators of human GPR151, primary screen, cell-based, PathHunter beta-arrestin, luminescence; PathHunter beta-arrestin GPR151 cells; activation, % at 11.2 µM; 650,000 tested, 1% active; G-protein coupled receptor 151 (Homo sapiens), Q8TDV0; in the data active means activation above about 4.9%;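 further: 0% = median of compound wells and 100% = cells with positive control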
Target sequence (Q8TDV0 whole entry, looked up): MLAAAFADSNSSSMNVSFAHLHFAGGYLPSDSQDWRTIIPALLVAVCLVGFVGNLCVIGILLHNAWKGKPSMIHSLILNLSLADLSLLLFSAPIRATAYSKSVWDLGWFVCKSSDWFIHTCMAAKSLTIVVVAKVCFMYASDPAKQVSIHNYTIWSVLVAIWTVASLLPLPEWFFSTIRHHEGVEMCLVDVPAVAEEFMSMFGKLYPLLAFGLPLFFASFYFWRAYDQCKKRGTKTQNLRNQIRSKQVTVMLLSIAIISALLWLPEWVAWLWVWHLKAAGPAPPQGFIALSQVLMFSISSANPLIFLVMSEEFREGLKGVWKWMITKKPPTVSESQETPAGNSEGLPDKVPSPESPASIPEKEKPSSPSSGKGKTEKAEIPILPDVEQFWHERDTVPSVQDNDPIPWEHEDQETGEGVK
MITF inh – MITF inhibitors, primary screen, biochemical, AlphaScreen, human. Microphthalmia-associated transcription factor (Homo sapiens), O75030. AlphaScreen MITF homodimerization, bead proximity signal. inhibition, % at 2.6 µM. 650,000 tested, 0.91% active; in the data active means inhibition above about 50%;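 further: 0% = vehicle wells with protein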
FBW7 act – FBW7 E3 ligase activators, primary screen, biochemical, AlphaScreen, human; AlphaScreen FBW7–phospho-cyclin E peptide binding, activator screen; normalized activity (activation), % at 26.1 µM; 650,000 tested, 0.13% active; in the data active means normalized activity above about 1.9%;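 further: purified mutant Fbw7 with reduced substrate affinity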
MITF inh conf – MITF inhibitors, retest of hits, confirmation, biochemical, AlphaScreen, triplicate; shares compounds with MITF inh; AlphaScreen MITF homodimerization, biotin/His-MITF beads; AID 1259372, 2018; inhibition, % at 2.6 µM; 4,700 tested, 16% active;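 active means inhibition above a cutoff derived from the DMSO control wells, cut at about 28% in these data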;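 further: 0% = MITF dimer wells with DMSO only; inhibitors lower the bead chemiluminescence by keeping MITF from dimerizing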
AlphaScreen DR – AlphaScreen optical interference compounds, dose response, counter-screen, biochemical, HTS. shares compounds with MITF inh. AlphaScreen optical interference counterscreen, cell-free. IC50, µM. 480 tested, 6% active. AID 1259373, 2018; call rule not given here
AS interf ctr – AlphaScreen optical interference compounds, counter-screen for MITF inhibitor project, biochemical, triplicate | inhibition, % at 2.6 µM | LysRS AlphaScreen counterscreen, signal interference | shares compounds with MITF inh | 4,700 tested, 7.6% active;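 active means inhibition above a cutoff derived from the DMSO control wells, cut at about 30% in these data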
Numbers without * were called inactive; nt = no result shown. Sampled rows, rich in hits. Any-hit rate of the full collection: about 3.5%.

SMILES	TEAD-YAP inh	GPR151 activ	MITF inh	FBW7 act	MITF inh conf	AS interf ctr	others
Cc1ccc(/C=C/C(=O)n2nc(C)cc2C)cc1	-17.4	1.7	-0.4	0.3	nt	nt
COc1ccc(-n2c(=S)[nH]c3cc(C(=O)N(C)Cc4ccccc4)ccc3c2=O)cc1OC	6.5	-0.1	10.6	0.0	nt	nt
Cc1sc2nc(SCC(=O)N(CCO)CCO)n(-c3ccccc3)c(=O)c2c1C	5.8	-0.2	-0.9	0.0	nt	nt
Cc1cccc(NCc2ccncc2)c1	4.6	-0.9	77.0*	-0.1	21.2	20.1
O=C(NCc1ccccc1)C(=O)Nc1cccc(C(F)(F)F)c1	-1.2	1.4	16.0	0.3	nt	nt
COc1cc(CNc2cccc(C)c2)cc(OC)c1OC	15.4	2.2	55.3*	0.0	-1.8	1.9
CN(C(=O)COC(=O)c1cc(Cl)cc(Cl)c1N)c1ccccc1	-6.6	1.7	8.1	0.1	nt	nt
COc1ccccc1CN1CCN(C(=O)c2cccc(F)c2)CC1	4.2	-0.1	48.5	0.1	nt	nt
Cc1ccc2nc3c(cc(C#N)c(=O)n3-c3cccc(Cl)c3C)c(=O)n2c1	-1.8	-1.3	8.5	0.1	nt	nt
COc1ccc(CN2CCN(Cc3c[nH]c4ccccc34)CC2)c(OC)c1	5.8	0.2	58.3*	-0.2	9.0	9.1
Cc1cc([N+](=O)[O-])ccc1N=Cc1ccc([N+](=O)[O-])s1	1.1	-1.1	6.8	-0.1	nt	nt
CCOC(=O)c1ccc(NC(=O)C2OC3OC(C)(C)OC3C3OC(C)(C)OC23)cc1 (stereo not given)	-1.8	0.8	0.4	0.1	nt	nt
CCC(C)(C)NC(=O)C(OC(=O)c1ccco1)c1ccc(OC)cc1 (stereo not given)	-4.7	1.2	11.5	0.1	nt	nt
Cc1ccc(NC(=O)C(=O)NCc2ccco2)cc1C	-32.9	1.4	2.4	0.6	nt	nt
CC1CCC(N2CCN(Cc3cccc(F)c3)CC2)CC1 (stereo not given)	-7.0	0.0	53.7*	0.1	6.6	13.9
CCCC(=O)Nc1ccccc1C1(C)CC1	3.1	-1.1	59.3*	0.0	-3.3	-16.8
O=C1NC(=S)S/C1=C\c1cc(O)ccc1Br	2.9	0.2	24.8	0.1	nt	nt
COc1cc(OC)cc(C(=O)N2CCN(Cc3cccc(Cl)c3)CC2)c1	-4.5	0.3	52.1*	-0.4	11.9	19.6
CC(C)N1CCC(=NNc2ccc(S(=O)(=O)N3CCOCC3)cc2[N+](=O)[O-])CC1	8.8	2.9	10.1	-0.2	nt	nt
O=S(=O)(c1cccc(S(=O)(=O)N2CCN(Cc3ccccc3)CC2)c1)N1CCCC1	6.5	0.6	53.1*	0.0	8.8	13.9
CSc1cccc(C(=O)N(CCn2cccn2)c2nc3c(C)cc(C)cc3s2)c1	-6.7	0.0	95.4*	0.0	-14.1	-5.4
O=[N+]([O-])c1ccc(O)c2ncccc12	6.5	0.0	72.9*	-0.3	83.4*	100.6*
COc1cc(/C=C2\C(=O)N(c3ccc(C(=O)OC(C)C)cc3)N=C2C)ccc1O	-13.6	-0.6	2.0	0.0	nt	nt
Cc1cc(Cl)c(OCCOCCN2CCOCC2)c(Br)c1	-10.3	0.1	72.0*	-0.2	-10.9	-6.7
O=C(COC(=O)/C=C/c1ccco1)COC(=O)/C=C/c1ccco1	5.9	-0.7	78.1*	-0.4	62.9*	-14.9	AlphaScreen DR=>7.07
SMILES	TEAD-YAP inh	GPR151 activ	MITF inh	FBW7 act	MITF inh conf	AS interf ctr	others
CCN(CC)CC(O)COc1ccc(C(C)(C)CC)cc1C(C)(C)CC (stereo not given)	6.6	1.2	-12.0	-0.1	nt	nt
N#Cc1ccc(NC(=O)COC(=O)Cc2ccc(Br)cc2)cc1	-7.4	-0.8	3.2	0.1	nt	nt
COc1cc2nc(CN3CCCC3c3nccs3)nc(N)c2cc1OC (stereo not given)	29.6	0.1	64.4*	-0.2	61.1*	99.2*
COC(=O)c1ccccc1NC(=O)C(C)N(c1cc(C)cc(C)c1)S(C)(=O)=O (stereo not given)	12.4	0.1	-4.4	0.2	nt	nt
O=[N+]([O-])c1cccc(CN2CCN(S(=O)(=O)c3ccc4ccccc4c3)CC2)c1	-2.0	-0.3	61.6*	-0.3	14.3	24.3
COc1ccccc1CNC(=O)CN1CCN(C)CC1	-5.8	0.0	79.5*	-0.1	4.5	12.9
